Luciferase inh – blocks purified firefly luciferase enzyme activity. purified P. pyralis luciferase, luminescence, biochemical. 2.5% of 76,000 active. Potency, µM (top dose mostly 115 µM), usual class: inhibitors; note: nearly all actives have a fitted effect of over 65% in size
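Purified P. pyralis luciferase (10nM final) in 50mM Tris acetate pH 7.5, 10mM Mg acetate, 0.01% Tween-20, 0.05% BSA with 10uM D-luciferin and 10uM ATP. Compounds titrated qHTS. Luminescence imaged on CCD.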
hNpr1 antagonist – human Npr1 receptor antagonism | 1.6% of 76,000 active | P16066 | Potency, µM (titrated, usually from 46.3 µM), for inactives: at the highest dose activity change, negative = inhibition, hits mostly inhibitors | AID 1347048 | HEK293 hNpr1 GloSensor cGMP, ANP-stimulated luminescence; calls by dose curve; note: nearly all actives have a fitted effect of over 60% in size
Target sequence (P16066 whole entry, looked up): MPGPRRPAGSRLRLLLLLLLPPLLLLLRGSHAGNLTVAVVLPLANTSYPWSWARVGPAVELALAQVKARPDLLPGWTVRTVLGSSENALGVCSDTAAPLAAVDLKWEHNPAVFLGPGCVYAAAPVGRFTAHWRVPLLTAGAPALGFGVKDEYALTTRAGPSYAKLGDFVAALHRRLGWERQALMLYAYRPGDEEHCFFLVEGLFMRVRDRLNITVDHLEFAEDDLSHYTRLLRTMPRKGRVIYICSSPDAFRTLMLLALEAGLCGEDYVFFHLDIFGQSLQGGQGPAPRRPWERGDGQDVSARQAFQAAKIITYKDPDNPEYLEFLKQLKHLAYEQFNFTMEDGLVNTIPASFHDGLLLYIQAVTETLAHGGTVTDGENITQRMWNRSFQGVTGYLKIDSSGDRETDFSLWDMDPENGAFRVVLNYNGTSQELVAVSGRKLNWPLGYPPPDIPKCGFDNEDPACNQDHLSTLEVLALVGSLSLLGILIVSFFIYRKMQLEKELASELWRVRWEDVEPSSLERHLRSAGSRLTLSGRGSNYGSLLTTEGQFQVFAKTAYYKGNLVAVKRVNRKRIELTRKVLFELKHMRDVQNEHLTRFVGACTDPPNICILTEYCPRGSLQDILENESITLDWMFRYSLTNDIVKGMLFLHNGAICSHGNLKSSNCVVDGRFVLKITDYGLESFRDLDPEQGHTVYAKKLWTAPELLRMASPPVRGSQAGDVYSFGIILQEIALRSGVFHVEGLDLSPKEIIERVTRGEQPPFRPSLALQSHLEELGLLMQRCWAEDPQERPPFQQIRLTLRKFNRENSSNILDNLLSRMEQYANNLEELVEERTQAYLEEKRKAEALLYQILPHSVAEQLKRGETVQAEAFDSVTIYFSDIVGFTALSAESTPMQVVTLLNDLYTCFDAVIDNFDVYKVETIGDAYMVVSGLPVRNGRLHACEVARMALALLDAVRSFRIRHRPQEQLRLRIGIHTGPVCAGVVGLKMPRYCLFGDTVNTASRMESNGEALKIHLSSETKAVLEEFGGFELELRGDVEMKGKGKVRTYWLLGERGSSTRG
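HEK293 cells stably expressing human Npr1 and cGMP GloSensor pGS-40F, loaded 2 h with 2% GloSensor reagent, given compound 30 min at room temperature. Luminescence read before and 20 min after 0.1 nM hNppA.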
NIH3T3 tox – cytotoxic compounds in NIH 3T3 cells. Potency, µM (titrated, usually from 96.7 µM), without a hit: at the top dose activity change, negative = cytotoxicity, usual class: inhibitors. AID 1345082. NIH 3T3 viability, CellTiter-Glo ATP luminescence, 48-72 h. 4.3% of 94,000 active; note: nearly all actives have a fitted effect of over 55% in size
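First NIH 3T3 cells are plated at 400 cells/well; next compound is pinned in; then plates incubate 48 or 72 hr at 37 °C; finally CellTiter-Glo is added and luminescence read after 10 min.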
HEK293 tox – HEK 293 cell cytotoxicity; HEK 293 viability, ATP luminescence (CellTiter-Glo), 48-72 h; Potency, µM (titrated, usually from 115 µM), inactives show at the highest dose activity change, negative = cytotoxicity, hits mostly inhibitors; 6.6% of 94,000 active; note: nearly all actives have a fitted effect of over 60% in size
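Read-out: CellTiter-Glo ATP luminescence. Cells: HEK 293, 250 cells/well. Exposure: 48 or 72 hr, 37 degree Celsius.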
* hit, by the source's call; i = inactive; ? = inconclusive; . = no result given; [ ] = remark or other dose. Only some compounds are listed: those with a hit (about 11% of all), similar ones and a draw of the others. Unless noted, calls come from the whole dose curve; as a rule, active = well fitted curve in the direction sought with a large enough effect; inconclusive = small, poorly fitted or top-dose-only effect, or another doubt; inactive = no such curve, though single readings can be large; an effect the other way counts as inactive or inconclusive. % is set by controls: 0 for no effect and ±100 for the full control effect; potency is the fitted concentration of half-maximal effect.

SMILES	Luciferase inh	hNpr1 antagonist	NIH3T3 tox	HEK293 tox
Cc1cccc(-c2noc([C@@H]3C[C@@H](O)CN3Cc3ccc(Cl)cc3)n2)c1	63µM*	-16%[70.6 µM]	?	100µM*
CCc1noc(-c2ccn3c(CNC(=O)Cc4cccc(OC)c4)nnc3c2)n1	i	0%	i	?
CNC(=O)c1cnn2c1CN(C(=O)c1cccnc1)CC2	.	.	i	5%[172 µM]
N#Cc1ccc(C(=O)NC2CCN(c3cc(-c4ccccc4)[nH]n3)CC2)cc1	i	0%	?	?
O=C(c1ccccn1)N1CCCC(C(=O)N2CCCC(c3nc4ncccc4[nH]3)C2)C1 (centres undefined)	.	.	2%	-6%
Cc1nc(C)c(C(=O)N2CC(Oc3ccccc3-c3nc(C4CC4)no3)C2)s1	i	-2%	?	89µM*
COCCCNc1nc(-c2c(C)noc2C)cc2cc(CN(C)C)oc12	i	4%[70.6 µM]	?	-29%[172 µM]
NC(=O)[C@@H]1C[C@H](Oc2cccnc2)CN1S(=O)(=O)c1ccccc1	i	-2%	1%	-7%
Cc1nnc(-c2cc(-c3cccc(N(C)C)c3)ccn2)n1Cc1ccncc1	i	0%[70.6 µM]	?	1%[172 µM]
O=C(CC1CCCCN(Cc2ccccc2)C1=O)Nc1ccc(F)cc1F (centres undefined)	i	0%	-27%	?
COc1ccc(-c2cc(NCCO)nc3[nH]ccc23)cc1C(F)(F)F	i	-16%	40µM*	40µM*
CN(c1ccccc1)c1cc(=O)c2ccnc(-c3ccnn3C)c2o1	i	8%[70.6 µM]	35µM*	?
COC1C(=O)N(c2cccc(F)c2)C12CCN(S(=O)(=O)Cc1ccccc1F)CC2 (centres undefined)	i	-25%	-18%	40µM*
OC1CC(c2cc(NCCSC3CCCCC3)ncn2)C1 (centres undefined)	?	13µM*	?	?
CN(Cc1nccn1C)C(=O)c1csc2nc(-c3ccc(C(F)(F)F)cc3)cn12	40µM*	-11%	?	40µM*
O=C(NC1CCN(c2cc(-c3cccs3)[nH]n2)C1)c1cccc2[nH]ccc12 (centres undefined)	i	-16%	?	?
COc1ccc(-c2noc(-c3nc(C(C)C)no3)n2)cc1	11µM*	-20%	-5%	?
COc1ccc(CN2Cc3[nH]cnc3C[C@H]2c2nc(-c3ccc(F)c(Cl)c3)no2)cc1	i	-13%	?	?
CCN1c2cc(C(=O)NCc3cccc(Br)c3)ccc2C(=O)N2CCCCC21 (centres undefined)	i	0%	?	32µM*
c1ccc(-c2ccc3ncc(Nc4ccc5c(c4)OCCO5)n3n2)cc1	?	-11%[70.6 µM]	?	89µM*
CS(=O)(=O)N(Cc1cccnc1)C1CN(C(=O)Nc2ccc3c(c2)OCCO3)C1	35µM*	2%	i	6%
O=C(CN1C(=O)NC(c2ccc(Cl)cc2)C2=C1COC2=O)Nc1ccc(Cl)cc1F (centres undefined)	i	-26%	35µM*	?
NC1CCN(C(=O)C2CCCN(c3nc(-c4ccccc4)nc4c3CCC4)C2)CC1 (centres undefined)	i	8%	28µM*	?
COC1C(=O)N(c2cccc(F)c2)C12CCN(C(=O)CC1CCN(C(C)=O)CC1)CC2 (centres undefined)	i	-3%	-10%	-22%
O=C(Cn1ccn2nc3c(c2c1=O)CCCCC3)Nc1ccccc1F	45µM*	0%	-10%	-26%
SMILES	Luciferase inh	hNpr1 antagonist	NIH3T3 tox	HEK293 tox
Cn1ccc2c(C(=O)NCc3cccnc3)nc(-c3ccncc3)cc21	?	2%[70.6 µM]	?	?
CC(=O)Nc1ccc(NC(=O)Cn2ccn3nc(-c4ccc(F)cc4)c(CO)c3c2=O)cc1	i	-10%	i	3%
Cc1nc2n(c1C(=O)Nc1cc(-c3ccc(F)cc3)[nH]n1)CCC(Nc1ccc(F)cc1)C2 (centres undefined)	?	-18%	32µM*	?
O=C(c1ccc(Cl)cc1)N1CCCN(c2ccc3nnc(-c4ccccc4)n3n2)CC1	.	.	?	-13%
COc1ccc(C(=O)N2CCC(c3nc(CCOCC4CCOCC4)no3)C2)cn1 (centres undefined)	.	.	i	i
Cc1nn2c(c1-c1ccccc1Oc1ccccc1)N(C(=O)c1cnccn1)CCC2	i	2%[70.6 µM]	?	i
CN1CCCCCCN(S(=O)(=O)c2ccc3c(c2)CCC3)[C@H]2CCC[C@H]2C1=O	i	-11%	?	?
